Measured values taken from PubChem BioAssay (NCI).
About 83,000 compounds went through this panel and 20% of them were active in at least one assay; those are over-represented in the sample as a whole.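 Single-dose data. Exposure time 48 hours. Values below 10 considered active.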 Active and inactive are the calls of the source.

Legend:
Test in all cases: NCI-60 one-dose screen, 48 h (100 = growth as untreated, 0 = no growth, -100 = all killed)
Conditions in all cases: 10 µM unless noted
SR leukemia = system: SR leukemia
RPMI-8226 leukemia = system: RPMI-8226 leukemia
OVCAR-8 ovarian = system: OVCAR-8 ovarian
OVCAR-5 ovarian = system: OVCAR-5 ovarian
OVCAR-4 ovarian = system: OVCAR-4 ovarian
SK-OV-3 ovarian = system: SK-OV-3 ovarian
IGROV1 ovarian = system: IGROV1 ovarian
OVCAR-3 ovarian = system: OVCAR-3 ovarian
HS 578T breast = system: HS 578T breast
NCI/ADR-RES ovarian = system: NCI/ADR-RES ovarian
T-47D breast = system: T-47D breast
BT-549 breast = system: BT-549 breast
MDA-MB-435 melanoma = system: MDA-MB-435 melanoma
SW-620 colon = system: SW-620 colon
MCF7 breast = system: MCF7 breast
HCT-116 colon = system: HCT-116 colon
HCC-2998 colon = system: HCC-2998 colon
KM12 colon = system: KM12 colon

Measured: growth

CC(C)C1=NOC(=O)C1=Cc1cn(-c2ccccc2)nc1-c1ccc(F)cc1
active: SR leukemia -17% | RPMI-8226 leukemia -17.4%
inactive: OVCAR-8 ovarian 60.2% | OVCAR-5 ovarian 95.2% | OVCAR-4 ovarian 94.1% | SK-OV-3 ovarian 107% | IGROV1 ovarian 61.3% | OVCAR-3 ovarian 64% | HS 578T breast 49.6% | NCI/ADR-RES ovarian 101% | T-47D breast 76.9% | BT-549 breast 121% | MDA-MB-435 melanoma 77.4% | SW-620 colon 61.2% | MCF7 breast 50.8% | HCT-116 colon 32.4% | HCC-2998 colon 79.8% | KM12 colon 69.7%

COC1=CC(c2ccc[nH]2)=N/C1=C\c1[nH]c(C)c(C)c1CCC(=O)OCc1ccccc1
active: SR leukemia -47.1% | RPMI-8226 leukemia -51.1% | OVCAR-8 ovarian -11.3% | OVCAR-5 ovarian 7.87% | OVCAR-4 ovarian 9.61% | IGROV1 ovarian 0.242% | OVCAR-3 ovarian -73.8% | HS 578T breast -9.2% | NCI/ADR-RES ovarian -0.591% | T-47D breast 2.57% | BT-549 breast -28.7% | MDA-MB-435 melanoma -39% | SW-620 colon -14.8% | MCF7 breast 3.15% | HCT-116 colon -76% | HCC-2998 colon 6.09% | KM12 colon -20.9%
inactive: SK-OV-3 ovarian 29.5%

COc1ccc(/C=N/NC(=O)c2ccc(-n3cc(-c4ccccc4)nn3)cc2)cc1OC
inactive: SR leukemia 111% | RPMI-8226 leukemia 61.8% | OVCAR-8 ovarian 99% | OVCAR-5 ovarian 97.9% | OVCAR-4 ovarian 106% | SK-OV-3 ovarian 99.3% | IGROV1 ovarian 95.6% | OVCAR-3 ovarian 129% | HS 578T breast 103% | NCI/ADR-RES ovarian 101% | T-47D breast 98.3% | BT-549 breast 92.9% | MDA-MB-435 melanoma 98.4% | SW-620 colon 116% | MCF7 breast 75.3% | HCT-116 colon 92.7% | HCC-2998 colon 113% | KM12 colon 104%

CN(C)c1ccc(C(=O)OCCCCCCl)cc1
inactive: SR leukemia 89.4% | RPMI-8226 leukemia 106% | OVCAR-8 ovarian 106% | OVCAR-5 ovarian 75.6% | OVCAR-4 ovarian 95.4% | SK-OV-3 ovarian 102% | IGROV1 ovarian 101% | OVCAR-3 ovarian 95.4% | HS 578T breast 103% | NCI/ADR-RES ovarian 97.6% | T-47D breast 82% | BT-549 breast 94.1% | MDA-MB-435 melanoma 96.6% | SW-620 colon 99.9% | MCF7 breast 95.1% | HCT-116 colon 96.7% | HCC-2998 colon 98.4% | KM12 colon 97%

C=C(C)[C@@H]1CC[C@]2(C(=O)O)CC[C@]3(C)[C@H](CC[C@@H]4[C@@]5(C)CCC(NC(=O)c6cccc(OC(C)=O)c6OC(C)=O)C(C)(C)[C@@H]5CC[C@]43C)[C@@H]12 (stereo partly drawn)
inactive: OVCAR-8 ovarian 10.7% | OVCAR-4 ovarian 12.9% | OVCAR-3 ovarian 11.8% | HS 578T breast 15.8% | T-47D breast 20.9% | BT-549 breast 16.5% | HCC-2998 colon 12% | KM12 colon 12.1%
active: SR leukemia 3.23% | RPMI-8226 leukemia -17.8% | OVCAR-5 ovarian 1.76% | SK-OV-3 ovarian 6.71% | IGROV1 ovarian 5.12% | NCI/ADR-RES ovarian 8.44% | MDA-MB-435 melanoma -56.4% | SW-620 colon 2.79% | MCF7 breast 4.17% | HCT-116 colon -38.6%

CCCc1c(OC(=O)c2ccccc2)nc2[nH]c(=O)sc2c1C
inactive: SR leukemia 115% | RPMI-8226 leukemia 103% | OVCAR-8 ovarian 102% | OVCAR-5 ovarian 98.8% | OVCAR-4 ovarian 114% | SK-OV-3 ovarian 95.8% | IGROV1 ovarian 101% | OVCAR-3 ovarian 103% | HS 578T breast 99.9% | NCI/ADR-RES ovarian 97.9% | T-47D breast 89.7% | BT-549 breast 95.1% | MDA-MB-435 melanoma 103% | SW-620 colon 95.3% | MCF7 breast 92.9% | HCT-116 colon 98% | HCC-2998 colon 93.5% | KM12 colon 101%

Cc1cccc(CNc2c3ccccc3nc3ccccc23)c1
inactive: OVCAR-8 ovarian 20.3% | OVCAR-5 ovarian 35.8% | OVCAR-4 ovarian 27.9% | SK-OV-3 ovarian 45.3% | IGROV1 ovarian 19.5% | OVCAR-3 ovarian 30.8% | HS 578T breast 30.3% | NCI/ADR-RES ovarian 25.7% | T-47D breast 25.3% | BT-549 breast 67.3% | MDA-MB-435 melanoma 29.1% | SW-620 colon 17.2% | KM12 colon 25.6%
active: SR leukemia -2.88% | RPMI-8226 leukemia -20.4% | MCF7 breast 6.23% | HCT-116 colon 9.81% | HCC-2998 colon 3.58%

COC1=CC(c2ccc[nH]2)=N/C1=C\c1[nH]c(C)c(CC(=O)NCc2ccccc2)c1C
active: SR leukemia -29.1% | NCI/ADR-RES ovarian -40.7% | HCT-116 colon 2.09% | KM12 colon -46.1%
inactive: RPMI-8226 leukemia 18.4% | OVCAR-8 ovarian 19.4% | OVCAR-5 ovarian 31.5% | OVCAR-4 ovarian 46.3% | SK-OV-3 ovarian 25.7% | IGROV1 ovarian 38.2% | OVCAR-3 ovarian 11.1% | HS 578T breast 24.6% | T-47D breast 15.1% | BT-549 breast 40.2% | MDA-MB-435 melanoma 15.9% | SW-620 colon 20.6% | MCF7 breast 11% | HCC-2998 colon 13.9%

O=C(O)c1cn(C2CC2)c2cc(N3CCN(Cc4ccc5ccccc5c4O)CC3)c(F)cc2c1=O
active: SR leukemia 6.63% | OVCAR-3 ovarian -26.2% | HS 578T breast -1.88% | BT-549 breast -59.1%
inactive: RPMI-8226 leukemia 73.5% | OVCAR-8 ovarian 14.4% | OVCAR-5 ovarian 51% | OVCAR-4 ovarian 32.5% | SK-OV-3 ovarian 49.7% | IGROV1 ovarian 33.3% | NCI/ADR-RES ovarian 48% | T-47D breast 30.9% | MDA-MB-435 melanoma 33.6% | SW-620 colon 36.1% | MCF7 breast 17% | HCT-116 colon 14.5% | HCC-2998 colon 41.9% | KM12 colon 42.4%

CS(=O)(=O)Nc1cc(-c2ccc3ncnc(Nc4ccc5c(cnn5Cc5cccc(F)c5)c4)c3c2)cnc1Cl
inactive: OVCAR-8 ovarian 28.1% | OVCAR-4 ovarian 26.4% | NCI/ADR-RES ovarian 78.2% | SW-620 colon 18.4% | KM12 colon 13.9%
active: SR leukemia 4.76% | RPMI-8226 leukemia -24.4% | OVCAR-5 ovarian 7.19% | SK-OV-3 ovarian -17.7% | IGROV1 ovarian -51.2% | OVCAR-3 ovarian -5.45% | HS 578T breast -14.8% | T-47D breast -24.6% | BT-549 breast -13.5% | MDA-MB-435 melanoma 8.98% | MCF7 breast 0.881% | HCT-116 colon 4.08% | HCC-2998 colon 2.5%

O=C1/C(=C\c2ccc3nccnc3c2)SC(=S)N1CCc1ccc(O)cc1
inactive: SR leukemia 68.9% | RPMI-8226 leukemia 68.2% | OVCAR-8 ovarian 98.4% | OVCAR-5 ovarian 102% | OVCAR-4 ovarian 88.1% | SK-OV-3 ovarian 113% | IGROV1 ovarian 94.1% | OVCAR-3 ovarian 101% | HS 578T breast 94.3% | NCI/ADR-RES ovarian 101% | T-47D breast 50.4% | BT-549 breast 96.5% | MDA-MB-435 melanoma 93.2% | SW-620 colon 98.2% | MCF7 breast 41.9% | HCT-116 colon 94.8% | HCC-2998 colon 117% | KM12 colon 52.1%

CCN(C)S(=O)(=O)Nc1cccc(Nc2ncnc3cc(NC(=O)CCl)ccc23)c1Cl
active: SR leukemia 6.73% | RPMI-8226 leukemia -6.79% | OVCAR-8 ovarian 2.03% | OVCAR-5 ovarian -17.5% | IGROV1 ovarian -7.09% | OVCAR-3 ovarian -65.1% | BT-549 breast -4.04% | MDA-MB-435 melanoma -5.32% | SW-620 colon -53.5% | MCF7 breast -5.68% | HCT-116 colon 0.862% | KM12 colon 1.71%
inactive: OVCAR-4 ovarian 14.9% | SK-OV-3 ovarian 23.4% | HS 578T breast 13.4% | NCI/ADR-RES ovarian 59.3% | T-47D breast 16% | HCC-2998 colon 39.1%

CC(=O)Oc1ccc(N2C(=O)C(Cl)=C(Nc3cccc(C(F)(F)F)c3)C2=O)cc1
inactive: SR leukemia 80.4% | RPMI-8226 leukemia 77.6% | OVCAR-8 ovarian 97.9% | OVCAR-5 ovarian 91.5% | OVCAR-4 ovarian 110% | SK-OV-3 ovarian 87.9% | IGROV1 ovarian 97.1% | OVCAR-3 ovarian 91.9% | HS 578T breast 107% | NCI/ADR-RES ovarian 97.5% | T-47D breast 86.6% | BT-549 breast 85.8% | MDA-MB-435 melanoma 97.5% | SW-620 colon 99.1% | MCF7 breast 92.8% | HCT-116 colon 91% | HCC-2998 colon 104% | KM12 colon 96.3%

CSc1nc2ccccc2cc1/C=[N+](\[O-])c1ccccc1
inactive: SR leukemia 22.1% | RPMI-8226 leukemia 14.5% | OVCAR-8 ovarian 39.5% | OVCAR-5 ovarian 91.1% | OVCAR-4 ovarian 70.8% | SK-OV-3 ovarian 87.3% | IGROV1 ovarian 77.3% | OVCAR-3 ovarian 66.9% | HS 578T breast 74.1% | NCI/ADR-RES ovarian 28.5% | T-47D breast 61.6% | BT-549 breast 66.1% | MDA-MB-435 melanoma 45.9% | SW-620 colon 28.9% | MCF7 breast 24.9% | HCT-116 colon 10.4% | HCC-2998 colon 110% | KM12 colon 100%

NC(=O)c1ccc(-c2c3ccccc3cc3c2ccc2ccccc23)cc1
inactive: SR leukemia 15.9% | RPMI-8226 leukemia 49.7% | OVCAR-8 ovarian 77.4% | OVCAR-5 ovarian 74.7% | OVCAR-4 ovarian 80% | SK-OV-3 ovarian 69.5% | IGROV1 ovarian 42.6% | NCI/ADR-RES ovarian 16.6% | T-47D breast 60.4% | BT-549 breast 29.1% | SW-620 colon 17.1% | MCF7 breast 17.7% | HCT-116 colon 33.4% | HCC-2998 colon 60%
active: OVCAR-3 ovarian 3.85% | HS 578T breast -12.4% | MDA-MB-435 melanoma 0.545% | KM12 colon 3.27%

Nc1ncnc2c1c(-c1cccc(Cl)c1)nn2CC(=O)N1CCOCC1
inactive: SR leukemia 116% | RPMI-8226 leukemia 108% | OVCAR-8 ovarian 102% | OVCAR-5 ovarian 101% | OVCAR-4 ovarian 96.6% | SK-OV-3 ovarian 109% | IGROV1 ovarian 99.2% | OVCAR-3 ovarian 106% | HS 578T breast 103% | NCI/ADR-RES ovarian 103% | T-47D breast 105% | BT-549 breast 97.2% | MDA-MB-435 melanoma 104% | SW-620 colon 106% | MCF7 breast 94.9% | HCT-116 colon 101% | HCC-2998 colon 110% | KM12 colon 102%
